# In the supplement of paper PMC3334620:
# In all, about 33,000 sequences were measured (“E-score (-0.5 to 0.5)”: median about -0.043, highest 2% from about 0.37 on). This is one part of a sample in which the highest values are shown more often than they occur.
# Biological target: T1, Upc2 (UniProt Q12151)
# T1 sequence: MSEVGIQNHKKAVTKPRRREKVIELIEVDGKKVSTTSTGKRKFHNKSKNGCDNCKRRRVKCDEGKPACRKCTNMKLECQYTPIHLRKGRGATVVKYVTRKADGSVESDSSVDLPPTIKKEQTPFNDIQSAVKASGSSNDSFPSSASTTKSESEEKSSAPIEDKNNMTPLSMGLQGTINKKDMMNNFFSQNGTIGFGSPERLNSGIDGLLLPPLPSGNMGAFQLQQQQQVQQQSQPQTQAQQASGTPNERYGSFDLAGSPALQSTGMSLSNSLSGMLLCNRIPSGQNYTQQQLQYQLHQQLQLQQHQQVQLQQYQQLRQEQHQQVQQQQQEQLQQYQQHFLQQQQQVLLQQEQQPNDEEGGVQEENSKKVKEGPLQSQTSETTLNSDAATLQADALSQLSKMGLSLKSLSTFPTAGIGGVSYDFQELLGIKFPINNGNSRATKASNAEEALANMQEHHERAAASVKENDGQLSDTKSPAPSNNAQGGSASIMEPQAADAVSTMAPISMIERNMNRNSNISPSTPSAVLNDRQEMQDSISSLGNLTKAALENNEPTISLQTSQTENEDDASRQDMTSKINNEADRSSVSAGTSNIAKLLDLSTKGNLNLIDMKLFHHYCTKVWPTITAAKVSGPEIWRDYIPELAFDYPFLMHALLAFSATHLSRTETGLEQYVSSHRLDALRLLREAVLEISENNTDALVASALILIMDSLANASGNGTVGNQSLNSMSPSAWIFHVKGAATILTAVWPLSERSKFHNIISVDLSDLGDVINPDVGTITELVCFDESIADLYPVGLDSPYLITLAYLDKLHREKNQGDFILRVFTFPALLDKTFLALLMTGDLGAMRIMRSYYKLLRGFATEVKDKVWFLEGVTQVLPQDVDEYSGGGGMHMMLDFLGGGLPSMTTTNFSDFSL
# Assay: PBM E-score (8-mer binding enrichment) (E-score (-0.5 to 0.5)); higher = stronger / more preferred TF binding
# Conditions: protein concentration: 200 nM; construct: GST-full length
# Procedure: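 Universal 'all 10-mer' protein binding microarrays (Agilent AMADID 015681) probed with GST-tagged S. cerevisiae TFs (full-length or DBD) made by in vitro transcription/translation (PURExpress), about 100-200 nM. Bound TF was detected with fluorescent anti-GST. Each ungapped 8-mer (which stands for itself and its reverse complement) is scored by the PBM enrichment score (E-score), a modified Wilcoxon-Mann-Whitney statistic from -0.5 to +0.5, computed with the Universal PBM Analysis Suite. Scale: above 0.35 generally sequence-specific binding.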
row,Sequence,PBM E-score
1,AAAGGCTA,-0.173
2,AGACGAAA,0.196
3,CGTACCTA,0.376
4,CAGCACAA,0.0156
5,AGTCGTCC,-0.111
6,ATTTCGTG,0.0688
7,AAAGGTGT,0.0174
8,AACCTCGT,0.372
9,CTCGTAAC,0.425
10,CACTTAAG,-0.0164
11,CGCTTACG,0.372
12,AGCGATAT,0.206
13,AACGTACG,0.386
14,TAGAACGA,0.383
15,CCCCGTAA,0.308
16,AGTACACC,0.0771
17,ACACGAGA,0.244
18,CCGTCGTC,0.0861
19,CATGGATA,-0.0903
20,AACGCTAT,0.0885
21,AAGCTTCG,0.145
22,AATGGGCA,-0.00586
23,CGCACTAC,-0.0438
24,TCGTACCA,0.476
25,GAACGGGA,0.238

row,Sequence,PBM E-score
1,GAACATCA,-0.0243
2,CTACGGAA,0.0194
3,GGATACGA,0.463
4,CCATTCTA,-0.068
5,GTCCGAGA,0.205
6,CACATAGG,-0.207
7,TCGGTGCA,-0.104
8,GATTCGTA,0.438
9,CCGGAACG,0.376
10,ATCGTTTC,0.401
11,CGTGATTA,0.0822
12,CACGTATC,0.132
13,CATTTCGA,0.0247
14,AACCGTAA,0.233
15,GCTGCAAC,-0.107
16,ACCTGGGA,-0.245
17,GGCGTATA,0.434
18,ATACGAAT,0.459
19,CCATTTCA,-0.241
20,ACGTACCC,0.203
21,TACGATAA,0.416
22,ACCGATCT,-0.0555
23,AAACGATA,0.459
24,GGGTTACC,0.0304
25,AGCCGTAA,0.279

row,Sequence,PBM E-score
1,AGTACGTG,0.0272
2,GCAGTGGA,-0.123
3,GGAACGCA,0.174
4,AAAATCCT,0.0605
5,CGGGGTCA,0.117
6,CATATACC,-0.0116
7,ACCGTTAT,-0.0125
8,ATTTTTCG,0.0906
9,CAGGTCGC,0.0637
10,CCTGTACC,-0.0294
11,ATGTACCG,-0.03
12,CACGAACC,0.101
13,GATACGAC,0.468
14,AATACGAG,0.457
15,GCGTTTAC,0.372
16,GACGAACC,0.0416
17,ACGTTTTA,0.188
18,TAGTAAAA,0.0664
19,AAAGATTC,0.0374
20,GGTTCAAC,0.0526
21,AGCTCGTA,0.473
22,GGGAACCA,-0.165
23,TGTCGGAA,0.0576
24,CACTGACG,-0.152
25,ATACGGCC,0.416

row,Sequence,PBM E-score
1,ATTCGTAG,0.285
2,CACGAGAC,0.0139
3,ACCATCTG,-0.225
4,ACAATCCT,-0.183
5,GCATACGC,0.296
6,CATCACGG,0.0314
7,ATCTAATC,-0.0686
8,CACGAAAG,-0.0189
9,CTCGTAGA,0.404
10,ATACGGAA,0.372
11,AACGTATC,0.142
12,ACGAGCGC,0.347
13,CAGGTGAG,-0.277
14,ACGAAGGG,0.287
15,TCCGCGCA,-0.0128
16,GAGTTCTA,-0.141
17,GAAGGCGC,-0.132
18,ACGATTCA,0.328
19,ACGTTCCC,0.0935
20,CCGATACC,-0.00432
21,CGAGATGA,0.233
22,ATTTCGTC,0.0429
23,CACGACGG,0.129
24,CAGGAACG,0.396
25,AACGAACC,0.427

row,Sequence,PBM E-score
1,CAGATACC,-0.184
2,GTACGACA,0.468
3,ACTTATTG,-0.116
4,TCCAGCCA,-0.231
5,GCGTAGAA,0.0848
6,CATATAAG,0.17
7,AAAATCTG,-0.0273
8,ACTGTACG,0.433
9,GGTTTGGA,-0.0119
10,ACAAGGTA,0.104
11,GCAGTTAA,0.0277
12,CGAAACAA,0.188
13,AATCGATT,0.128
14,AACCGTAT,0.375
15,CCTATAGC,-0.286
16,AATATACT,-0.0413
17,GGTATGGA,-0.146
18,CATCTTGG,-0.305
19,CTTTTATC,0.00372
20,GATGATAC,0.0998
21,GCGTATAC,0.454
22,ACGACTCG,0.381
23,ACGAGAGA,0.343
24,AGTGTACA,-0.0815
25,CGGGTACG,0.43

row,Sequence,PBM E-score
1,CGTACCGA,0.398
2,CTACGACC,0.364
3,ACCATACG,0.399
4,ACTAAACA,-0.109
5,CAACGAAC,0.257
6,ACTAGAGC,-0.0879
7,TCCGAGCA,0.176
8,GGCGGGTA,-0.00895
9,GACGTACA,0.305
10,GGCTGTGA,-0.125
11,ATTAACGG,0.185
12,TACGAACA,0.452
13,CATTTAGC,-0.0255
14,CTGTCGAA,-0.181
15,ACTCCAAG,-0.152
16,ACGGGCTC,0.128
17,CTGAACGA,0.472
18,GATTCGGA,0.11
19,ATCTCGTG,0.124
20,CGAACGTC,0.135
21,GTCGTAAC,0.408
22,CCGGAGCA,-0.0221
23,AACATACG,0.39
24,CAACGATA,0.228
25,CAACGGGG,-0.0318

row,Sequence,PBM E-score
1,TACTCAGA,-0.0518
2,CAAACGCA,0.258
3,CCAAGGAC,-0.247
4,AGTGCCAT,-0.133
5,CCGAGTCC,-0.0483
6,CACGAAGA,0.0935
7,CCGTACAA,0.413
8,ATATACCA,0.0254
9,ATACGAAA,0.47
10,CACGAGCC,0.0758
11,AGGTTCAA,-0.0255
12,CTTTATAC,0.303
13,GTATAATA,0.375
14,ACACGAAG,0.211
15,AACGAAGT,0.415
16,AATCGAGT,0.0695
17,CTCGCATA,0.363
18,AAATCTCC,-0.271
19,GCGGTACA,-0.0545
20,AATACTAG,0.00488
21,ACACGGGA,-0.129
22,TGCGAGCA,0.21
23,CCGTTTCG,0.255
24,GGGTACCA,-0.275
25,ACAGGTAA,-0.0299

row,Sequence,PBM E-score
1,GTACGATA,0.445
2,ACTCGTTC,0.46
3,AACGACGA,0.454
4,ACCCGTAC,0.354
5,AATGCAGA,-0.0923
6,ACTGTACT,0.0214
7,ACGTTTAT,0.313
8,AGTACCGC,0.1
9,AGATTCTC,-0.0164
10,AATACGTA,0.196
11,ATAGAACG,0.253
12,CGGGTACA,0.114
13,AGTTCAGC,-0.205
14,CTACGAAG,0.316
15,ACGAGTCG,0.384
16,ACGTAAAA,0.268
17,CTCACGAA,0.0214
18,GCTGGACC,-0.0565
19,CCAACCCA,-0.236
20,AATACGAT,0.395
21,CATCGTCG,0.106
22,AAGGTCAG,-0.239
23,CGTTTGCC,0.323
24,AACGTCGG,0.176
25,AGTCTCTA,-0.0101

row,Sequence,PBM E-score
1,CCGGTTAG,0.0696
2,CAGAGAGC,-0.203
3,ACCGATAT,0.0732
4,TCATCAGA,-0.187
5,CCTAAAGC,-0.082
6,CTCCACCC,-0.189
7,ATAACCTC,-0.0875
8,CGTCGTGA,0.127
9,GAAATATA,0.127
10,AAAAGCTG,0.0411
11,TTCGTAAA,0.459
12,CTAGACCA,-0.217
13,ATGGCTCA,-0.1
14,CGGAAGTA,0.0369
15,AACGAGAC,0.437
16,AAAAGACA,0.0436
17,GCTGTGTA,0.00184
18,GAACGAAA,0.416
19,CGGCGCTC,0.16
20,AGACGAGG,0.215
21,ACGAAACA,0.339
